Binding signal data for 1 sequence are collected here from paper PMC7862700, “An all-to-all approach to the identification of sequence-specific readers for epigenetic DNA modifications on cytosine”.

Experiment in all cases: DAPPL (digital affinity profiling via proximity ligation, sequencing); 10 mM Tris-HCl pH 7.5, 50 mM NaCl, 1 mM DTT, 4% glycerol, room temperature, 30 min; GST-TFs on glutathione beads, 16-mer random dsDNA library, 0.1% formaldehyde crosslink after washing; high values mean tight binding
Conditions in all cases: protein: recombinant; tags: N-terminal GST; dsDNA, one strand shown

The target of experiment [1] is T1, FLI1 (Homo sapiens, UniProt Q01543 1-452).
T1 sequence: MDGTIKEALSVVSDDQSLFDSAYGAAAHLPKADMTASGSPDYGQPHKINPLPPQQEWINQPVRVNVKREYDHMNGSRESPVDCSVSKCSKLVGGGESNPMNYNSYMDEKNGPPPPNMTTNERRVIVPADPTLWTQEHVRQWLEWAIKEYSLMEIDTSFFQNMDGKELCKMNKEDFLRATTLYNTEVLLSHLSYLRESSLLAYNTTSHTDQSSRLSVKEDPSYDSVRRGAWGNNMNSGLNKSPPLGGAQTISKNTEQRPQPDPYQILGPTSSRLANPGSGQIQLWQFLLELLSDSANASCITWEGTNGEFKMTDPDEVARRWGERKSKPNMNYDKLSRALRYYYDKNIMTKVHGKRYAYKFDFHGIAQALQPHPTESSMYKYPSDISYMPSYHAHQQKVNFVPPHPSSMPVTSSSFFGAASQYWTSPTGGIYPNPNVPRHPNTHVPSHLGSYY
In short, it runs like this: (§1)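 Each value of binding signal is a hexamer's read frequency for a factor divided by the same hexamer's frequency in the tag-only sample. Barcoded, bead-captured GST fusions of human transcription factors made in yeast were pooled with that sample and incubated with 200 nmole of a random double-stranded 16-mer DNA library in Tris/NaCl/DTT/glycerol buffer at room temperature for 30 min. Washing, 0.1% formaldehyde crosslinking, proximity ligation, PCR and Illumina NextSeq500 sequencing followed.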

The target of experiment [2] is T2, ELK1 (Homo sapiens, UniProt P19419 1-428).
T2 sequence: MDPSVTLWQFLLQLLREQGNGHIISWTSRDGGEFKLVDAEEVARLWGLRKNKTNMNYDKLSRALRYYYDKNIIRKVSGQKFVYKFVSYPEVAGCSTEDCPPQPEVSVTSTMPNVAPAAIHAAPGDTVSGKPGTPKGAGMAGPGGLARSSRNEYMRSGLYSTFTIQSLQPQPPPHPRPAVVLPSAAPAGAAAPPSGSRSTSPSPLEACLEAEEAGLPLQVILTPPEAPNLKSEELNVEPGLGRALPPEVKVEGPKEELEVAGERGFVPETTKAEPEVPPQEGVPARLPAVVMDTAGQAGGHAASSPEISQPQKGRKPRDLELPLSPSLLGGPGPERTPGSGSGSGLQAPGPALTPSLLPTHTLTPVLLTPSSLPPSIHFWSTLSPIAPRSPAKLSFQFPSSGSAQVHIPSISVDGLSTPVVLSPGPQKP
In short, it runs like this: as §1

In experiment [3] the target is T3, GABPA (Homo sapiens, UniProt Q06546 1-454).
T3 sequence: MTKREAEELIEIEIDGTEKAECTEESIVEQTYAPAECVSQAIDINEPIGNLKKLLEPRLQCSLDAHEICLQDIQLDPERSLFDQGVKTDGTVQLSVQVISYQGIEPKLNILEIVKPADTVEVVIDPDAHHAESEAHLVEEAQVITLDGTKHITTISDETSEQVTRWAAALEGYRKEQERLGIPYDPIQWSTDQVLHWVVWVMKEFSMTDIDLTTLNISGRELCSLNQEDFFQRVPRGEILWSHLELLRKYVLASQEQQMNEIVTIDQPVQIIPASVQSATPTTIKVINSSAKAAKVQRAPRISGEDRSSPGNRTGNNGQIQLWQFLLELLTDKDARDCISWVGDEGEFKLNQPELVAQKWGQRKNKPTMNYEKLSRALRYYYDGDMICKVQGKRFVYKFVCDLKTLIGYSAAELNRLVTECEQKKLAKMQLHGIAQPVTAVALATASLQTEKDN
In short, it runs like this:
as §1

In experiment [4] the target is T4, ERG (Homo sapiens, UniProt P11308 1-479).
T4 sequence: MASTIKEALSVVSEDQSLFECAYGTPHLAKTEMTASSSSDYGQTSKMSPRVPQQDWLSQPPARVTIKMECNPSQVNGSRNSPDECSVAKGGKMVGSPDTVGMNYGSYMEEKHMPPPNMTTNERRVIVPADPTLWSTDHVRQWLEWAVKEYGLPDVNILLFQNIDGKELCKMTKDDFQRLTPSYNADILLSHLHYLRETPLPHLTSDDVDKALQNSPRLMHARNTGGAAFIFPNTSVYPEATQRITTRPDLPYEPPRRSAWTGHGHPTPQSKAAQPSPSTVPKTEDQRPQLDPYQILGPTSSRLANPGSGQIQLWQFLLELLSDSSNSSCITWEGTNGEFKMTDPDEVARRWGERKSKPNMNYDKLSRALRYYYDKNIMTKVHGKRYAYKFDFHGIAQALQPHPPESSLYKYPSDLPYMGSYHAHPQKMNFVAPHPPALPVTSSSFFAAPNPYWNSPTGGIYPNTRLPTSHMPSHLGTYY
An outline of the steps:
as §1

In experiment [5] the target is ELF1 (Homo sapiens, UniProt P32519 1-619). An outline of the steps:
as §1

Experiment [6] concerns the target T5, EHF (Homo sapiens, UniProt Q9NZC4 1-300).
T5 sequence: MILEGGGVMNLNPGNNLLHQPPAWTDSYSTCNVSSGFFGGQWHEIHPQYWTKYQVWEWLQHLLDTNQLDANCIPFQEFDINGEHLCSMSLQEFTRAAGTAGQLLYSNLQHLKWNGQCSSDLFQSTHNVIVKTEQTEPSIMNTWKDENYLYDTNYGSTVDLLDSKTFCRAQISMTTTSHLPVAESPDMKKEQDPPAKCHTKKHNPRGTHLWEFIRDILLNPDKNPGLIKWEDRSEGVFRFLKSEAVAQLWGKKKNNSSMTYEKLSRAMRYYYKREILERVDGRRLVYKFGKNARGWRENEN
An outline of the steps: as §1

The target of experiment [7] is T6, FEV (Homo sapiens, UniProt Q99581 1-238).
T6 sequence: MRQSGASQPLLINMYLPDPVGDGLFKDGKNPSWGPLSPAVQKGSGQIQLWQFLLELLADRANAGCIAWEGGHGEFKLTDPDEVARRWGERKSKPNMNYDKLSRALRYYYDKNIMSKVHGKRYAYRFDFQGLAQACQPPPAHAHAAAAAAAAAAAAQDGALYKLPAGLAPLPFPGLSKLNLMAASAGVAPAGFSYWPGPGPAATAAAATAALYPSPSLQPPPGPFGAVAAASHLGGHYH
An outline of the steps: as §1

Experiment [8] has as its target T7, SPIC (Homo sapiens, UniProt Q8N5J4 1-248).
T7 sequence: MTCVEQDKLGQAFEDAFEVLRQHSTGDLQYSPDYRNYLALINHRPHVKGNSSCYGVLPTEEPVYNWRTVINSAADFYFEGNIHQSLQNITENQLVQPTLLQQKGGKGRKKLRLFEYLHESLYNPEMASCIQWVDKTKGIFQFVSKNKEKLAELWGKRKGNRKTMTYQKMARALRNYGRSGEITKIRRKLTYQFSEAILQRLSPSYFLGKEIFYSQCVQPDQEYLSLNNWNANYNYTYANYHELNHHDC
In short, it runs like this: as §1

For experiment [9], the target named is ELF4 (Homo sapiens, UniProt Q99607 1-663). An outline of the steps: as §1
Chain of ELF4 (Q99607 whole entry): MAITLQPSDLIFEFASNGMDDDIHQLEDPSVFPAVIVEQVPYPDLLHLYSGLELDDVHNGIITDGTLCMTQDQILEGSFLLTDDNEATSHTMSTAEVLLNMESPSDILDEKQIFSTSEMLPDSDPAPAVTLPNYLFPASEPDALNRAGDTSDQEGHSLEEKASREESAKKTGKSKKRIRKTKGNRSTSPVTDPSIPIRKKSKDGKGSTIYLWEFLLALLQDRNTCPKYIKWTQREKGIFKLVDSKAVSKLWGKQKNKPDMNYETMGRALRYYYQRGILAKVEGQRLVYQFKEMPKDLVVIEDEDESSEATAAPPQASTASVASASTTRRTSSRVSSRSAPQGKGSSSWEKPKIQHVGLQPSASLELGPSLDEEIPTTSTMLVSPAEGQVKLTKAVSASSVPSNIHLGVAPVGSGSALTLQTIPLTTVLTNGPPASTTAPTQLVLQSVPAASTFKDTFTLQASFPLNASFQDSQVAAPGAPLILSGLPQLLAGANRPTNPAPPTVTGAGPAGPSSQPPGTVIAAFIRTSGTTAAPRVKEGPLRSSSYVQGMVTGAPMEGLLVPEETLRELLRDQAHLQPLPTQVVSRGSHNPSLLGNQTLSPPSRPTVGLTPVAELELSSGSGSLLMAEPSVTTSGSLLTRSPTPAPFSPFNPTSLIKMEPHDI

Chain of ELF1 (P32519 whole entry): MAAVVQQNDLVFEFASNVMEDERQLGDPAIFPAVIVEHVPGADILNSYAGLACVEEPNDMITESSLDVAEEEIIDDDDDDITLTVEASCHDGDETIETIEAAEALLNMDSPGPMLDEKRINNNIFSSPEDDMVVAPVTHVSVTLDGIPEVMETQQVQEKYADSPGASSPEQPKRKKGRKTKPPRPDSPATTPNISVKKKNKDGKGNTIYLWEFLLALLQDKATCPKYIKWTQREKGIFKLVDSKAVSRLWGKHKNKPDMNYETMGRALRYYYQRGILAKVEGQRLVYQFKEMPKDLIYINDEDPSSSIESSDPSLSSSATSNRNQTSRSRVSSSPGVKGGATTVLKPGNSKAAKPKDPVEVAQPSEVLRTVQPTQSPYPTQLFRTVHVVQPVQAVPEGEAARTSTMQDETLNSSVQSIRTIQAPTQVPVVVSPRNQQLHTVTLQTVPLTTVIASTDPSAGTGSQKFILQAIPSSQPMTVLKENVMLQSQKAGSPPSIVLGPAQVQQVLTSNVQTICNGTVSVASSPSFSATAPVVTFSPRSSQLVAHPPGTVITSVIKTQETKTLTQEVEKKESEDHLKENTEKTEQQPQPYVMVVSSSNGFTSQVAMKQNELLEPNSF

Turning to CACACC, the binding signal in experiment [1] is 1.07 fold enrichment (6-mer frequency, TF over GST control); in experiment [2] it was 1.07 fold enrichment (6-mer frequency, TF over GST control); in experiment [3], 1.01 fold enrichment (6-mer frequency, TF over GST control); in experiment [4] it was 1.04 fold enrichment (6-mer frequency, TF over GST control); in [5] it was 1.02 fold enrichment (6-mer frequency, TF over GST control); in [6] it was 1.04 fold enrichment (6-mer frequency, TF over GST control). The binding signal in [7] is 1.07 fold enrichment (6-mer frequency, TF over GST control); in [8], 1.09 fold enrichment (6-mer frequency, TF over GST control); in [9], 1.06 fold enrichment (6-mer frequency, TF over GST control).
